Results published in PubChem BioAssay.
A number with no mark means an inactive call.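 Rule for the calls: active = viability at or below 10% of carrier control in both of two separate runs; inconclusive = viability at or below 10% in only one of the two runs; inactive = the rest.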

Experiment: SK-BR-3 cell growth inhibitors, pilot screen, 24 h, human (AID 572);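 note: compound exposure lasted between 18 and 24 h rather than exactly 24 h; 100% = carrier-treated control wells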
Conditions: SK-BR-3 viability, CellTiter-Glo luminescence, at 10 µM, hits give low values

SMILES | viability [%]
Cc1noc(C)c1COc1cccc(C(=O)Nc2ccc(C#N)cc2)c1 | 96
Cc1ccc(NCc2nnc(SCC(=O)N3CCCCC3)n2CC2CCCO2)c(C)c1 (stereo not given) | 94.5
COc1ccc(S(=O)(=O)N2CCOCC2)cc1C(=O)Nc1cc(C)on1 | 102
CC(NC(=O)c1ccco1)C(c1cccs1)N1CCN(c2ccc(F)cc2)CC1 (stereo not given) | 96
CCN1C(=O)NC(c2cc(Br)ccc2OC)C(C(=O)OC)=C1C (stereo not given) | 104
COc1ccc(N2CCN(C(c3cccs3)c3nnnn3C3CCCC3)CC2)cc1 (stereo not given) | 90.5
c1ccc(-n2c(Sc3cnccn3)nnc2-c2cccs2)cc1 | 114
Nn1c(SCC(=O)Nc2ccc3c(c2)OCCO3)nnc1C(F)(F)F | 88.5
O=C(NC1=NCCS1)NC12CC3CC(CC(C3)C1)C2 | 111
CC1CCCCC1NC(=O)Cn1nnc(-c2ccc(Cl)cc2)n1 (stereo not given) | 86
CCOC(=O)C(NC(=O)c1ccc(OC)cc1)(N1CCOCC1)C(F)(F)F (stereo not given) | 112
CC(C)Cc1cc(C(=O)Nc2c(F)cc(F)cc2Br)no1 | 88.5
CCC(C)(C(=O)NC1CCCCC1)N(CC1CCCO1)C(=O)c1ccccn1 (stereo not given) | 82
COCCNC(=O)C(c1ccc(C)o1)N(Cc1ccc(OC)cc1)C(=O)Cn1nnc2ccccc21 (stereo not given) | 102
CC(=O)c1c(C)[nH]c(C(=O)N2CCN(C(=O)c3ccco3)CC2)c1C | 85
O=C(NC12CC3CC(CC(C3)C1)C2)c1cncc(O)c1 | 104
CCOC(=O)C1CCN(c2nc3ccccc3nc2C(C#N)C(=O)OCCOC)CC1 (stereo not given) | 97
Cc1ccccc1-c1nc(CN2CCC(C(=O)NCCCN3CCOCC3)CC2)c(C)o1 | 86.5
COc1ccccc1NC(=O)C1=C(C)Nc2nnnn2C1c1ccccc1OC (stereo not given) | 94
O=C(C1CCCN(S(=O)(=O)c2cnc[nH]2)C1)N1CC(=O)N(CCc2ccccc2)C(=O)C1 (stereo not given) | 93.5

SMILES | viability [%]
Cc1c(Cl)cccc1N1C(=O)c2ccccc2C1=O | 89.5
CCN(CC)CCCN(Cc1cc2cc(OC)ccc2[nH]c1=O)C(=O)Nc1ccccc1 | 90
O=C1CCCC2=C1C(c1ccsc1)CC(=O)N2c1ccccc1 (stereo not given) | 90.5
Cc1ccc(NC(=O)CSc2nnc(NC(=O)CN3CCOCC3)s2)cc1 | 102
COC(=O)c1ccccc1NS(=O)(=O)c1ccc(F)cc1 | 120
COc1cccc(NC(=O)N2CCN(c3cccc(C)c3C)CC2)c1 | 102
CC(C)CN(C(=O)COC(=O)Cc1n[nH]c(=O)c2ccccc12)C1CCS(=O)(=O)C1 (stereo not given) | 97.5
CC1CCCC(C(=O)OCc2ccccc2)N1 (stereo not given) | 119
COc1cccc(NC(=O)NC2(C(F)(F)F)Oc3ccccc3O2)c1 | 91.5
CCC(=O)N1CCc2cc(OC)c(OC)cc2C1COc1ccc(C(=O)OC)cc1 (stereo not given) | 94.5
Cc1ccc(-c2cc(C(=O)N3CCCC3)no2)cc1 | 93.5
CCn1nc(C)c(NC(=O)c2cc(Br)ccc2Cl)c1C | 84.5
Cc1cc2nc3c(nc2cc1C)C1(C(=O)O)CCC3(C)C1(C)C (stereo not given) | 103
COc1ccccc1CN1CC(C(=O)N2CCN(c3ccc(F)cc3)CC2)CC1=O (stereo not given) | 92
CC(=O)N1CCC2(CC1)CC(=O)c1cc(OCC(=O)NCc3ccco3)ccc1O2 | 106
Cc1ccc(C(=O)CCC2CCCC2=O)cc1 (stereo not given) | 90.5
Cc1nc(CNS(=O)(=O)c2ccc3c(c2)OCCO3)cs1 | 96
CCOCCCNC(=O)C1CCN(C(=O)Nc2ccc(Cl)cc2)CC1 | 103
CCc1nc2c(cnn2-c2ccc(Cl)cc2)c(=O)n1-c1ccc2c(c1)OCCO2 | 90
CCOc1ccc(C2CC(=O)NC3=C2C(=O)CCC3)cc1Cl (stereo not given) | 108
